Screening results (PubChem BioAssay)
TDP1 cell noCPT: qHTS for Inhibitors of human tyrosyl-DNA phosphodiesterase 1 (TDP1): qHTS in cells in absence of CPT; AID 686978, 2013; DT40 Tdp1-/- hTDP1 cells, no CPT, ATP luminescence, 48 h; 420,000 tested, 15% active; Potency, µM (doses to about 46.2 µM), without a hit: at the top dose activity change, negative = growth inhibition, actives largely listed as inhibitors; note: potency is the fitted concentration of half-maximal effect; % is set by controls: 0 for no effect and ±100 for the full control effect; nearly all actives have a fitted effect of over 55% in size
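No-CPT arm: Tdp1-/-;hTDP1 DT40 cells (400/well) plus compounds, incubated ≥48 hr at 37 °C. Readout CellTiter-Glo luminescence.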
IL1B secr inh: inflammasome signaling inhibition, IL-1 beta readout; activity change, % at 57.5 µM; THP-1 LPS/ATP IL-1B secretion, AlphaLISA, 16 h; hits give low values; 360,000 tested, 4.7% active; in the data active = activity change below about -50%; inconclusive = mostly about -30% to -49%; note: % is set by controls: 0 for no effect and ±100 for the full control effect
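THP-1 cells pretreated 1 hr with compounds (up to 57.5 uM final), then stimulated with LPS (250 ng/mL final) plus ATP (1.25 mM final); secreted IL-1B measured by AlphaLISA after 16 hr, decreased signal indicating inhibition.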
ASM inhibitor: human S-ASM enzyme inhibition; 340,000 tested, 0.006% active; P17405; Potency, µM (series often up to 57.5 µM), for the others: at the highest dose activity change, negative = inhibition, usual class: inhibitors; placental ASM, HMU-PC fluorogenic substrate, 60 min; note: potency is the fitted concentration of half-maximal effect
Target sequence (P17405 47-631 limits assumed): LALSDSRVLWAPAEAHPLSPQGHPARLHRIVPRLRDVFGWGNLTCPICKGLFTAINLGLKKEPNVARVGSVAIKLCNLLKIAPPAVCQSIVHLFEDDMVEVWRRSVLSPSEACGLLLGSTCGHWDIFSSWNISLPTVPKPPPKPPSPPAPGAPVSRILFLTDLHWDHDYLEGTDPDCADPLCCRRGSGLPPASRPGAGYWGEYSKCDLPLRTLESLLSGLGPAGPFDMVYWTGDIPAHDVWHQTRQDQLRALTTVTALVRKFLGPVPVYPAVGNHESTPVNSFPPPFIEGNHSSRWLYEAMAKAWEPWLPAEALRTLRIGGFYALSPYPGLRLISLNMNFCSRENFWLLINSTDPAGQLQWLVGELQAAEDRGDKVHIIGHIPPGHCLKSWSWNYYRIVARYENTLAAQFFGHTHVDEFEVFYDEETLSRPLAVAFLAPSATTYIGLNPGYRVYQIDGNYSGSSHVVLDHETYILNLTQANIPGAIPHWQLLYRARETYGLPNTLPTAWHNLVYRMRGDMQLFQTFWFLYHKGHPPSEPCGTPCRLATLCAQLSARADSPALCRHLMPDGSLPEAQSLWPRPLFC
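Human placenta-derived ASM enzyme was preincubated with compound for 10 minutes at room temperature, then given fluorogenic substrate HMU-PC0 (9 uM final) for 60 minutes at 37 °C; a pH 10 stop preceded fluorescence reading at Ex 386/Em 447 nm.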
HepG2 viability: counter-screen for TGF-b inhibitors: cytotoxicity in HepG2 cells; HepG2 CAGA-GFP viability, ATP luminescence, 18 h; Potency, µM (series often up to 46.1 µM), inactives show top-dose activity change, negative = cytotoxicity, usual class: cytotoxic; 410,000 tested, 0.76% active; AID 588856; note: potency is the fitted concentration of half-maximal effect
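HepG2 CAGA-GFP cells (1000/well, DMEM with 1% FBS) received compound, then TGF-beta at 500 pg/mL final, and were incubated 18 hours at 37 degrees C. Viability was read by CellTiter-Glo luminescence. Media-only wells were set as complete cell-killing and DMSO as no toxicity.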
TGFb SMAD3 inh: blocks TGF-b signaling. HepG2 CAGA-GFP TGF-b/SMAD3 reporter, GFP fluorescence, 18 h; TGF-beta stimulated, 500 pg/mL final. Potency, µM (titrated, usually from 46.1 µM), without a hit: at the highest dose activity, negative = inhibition, usual class: inhibitors. 410,000 tested, 1.2% active. AID 588855; note: potency is the fitted concentration of half-maximal effect; % is set by controls: 0 for no effect and ±100 for the full control effect; nearly all actives have a fitted effect of over 65% in size
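Using HEPG2 CAGA-GFP reporter cells at 1000 cells/well, we pinned test compounds, stimulated with recombinant TGF-beta (500 pg/mL final) and measured total well GFP after 18 h.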
DT40 TDP1 CPT: DT40-hTDP1 cell growth loss with CPT; chicken DT40 Tdp1-/-;hTDP1 cells + 20 nM CPT, ATP luminescence, 48 h; 420,000 tested, 12% active; AID 686979; Potency, µM (doses to about 46.2 µM), inactives show at the highest dose activity change, negative = growth inhibition, actives largely listed as inhibitors; note: potency is the fitted concentration of half-maximal effect; % is set by controls: 0 for no effect and ±100 for the full control effect; nearly all actives have a fitted effect of over 55% in size
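Cell growth measured by CellTiter-Glo luminescence after a minimum 48 h, 37 C compound exposure with 20 nM CPT in Tdp1-knockout DT40 cells stably expressing hTDP1, seeded 400/well; qHTS titration format.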
* = called active by the depositor; ? = inconclusive; / = no result shown. Shown are actives, neighbours in structure and some others; about 19% of the full set was active somewhere. Unless noted, calls come from the whole dose curve; as a rule, active = well fitted curve in the direction sought with a large enough effect; inconclusive = small, poorly fitted or top-dose-only effect, or another doubt; inactive = no such curve, though single readings can be large; an effect the other way counts as inactive or inconclusive.

SMILES | TDP1 cell noCPT | IL1B secr inh | ASM inhibitor | HepG2 viability | TGFb SMAD3 inh | DT40 TDP1 CPT
O=C(c1ccccn1)N(c1ccccc1)C1(C(=O)NC2CCCCC2)CCCCC1 | -19% | -12 | 5% | 7% | 0% | 0%
CCOC(=O)c1ccc(NC(=O)C2C3CCCCC32)cc1 (stereo not drawn) | ? | -64* | -1% | -3% | 11% | -25%
CC(C)CCOC(=O)C(C)Sc1n[nH]c(=O)[nH]c1=O (stereo not drawn) | -14% | 29 | -1% | 3% | 5% | 13%
O=C(Nc1ccccc1-c1ccccc1)NC1CC2CCCC(C1)N2Cc1ccc(F)cc1 (stereo not drawn) | 23µM* | -61* | 1% | -15% | -5% | 21µM*
O=C(C[C@@H]1C/C=C/CC[C@H](Cc2ccc(F)cc2)C(=O)OC[C@@H](Cc2ccccc2)NC1=O)N[C@H](CO)Cc1ccccc1 | ? | 4 | -14% | -104% | ? | ?
O=C(C[C@H]1C(=O)N(c2ccccc2)C[C@@H]1Cc1ccccc1)Nc1ccccc1 | ? | 5 | / | -14% | 11% | ?
O=S(=O)(CCN1CCN(C(c2ccccc2)c2ccccc2)CC1)C(F)(F)F | 18µM* | -18 | 1% | -26% | ? | 7.3µM*
COc1cccc(C(O)c2nc(-c3ccccc3)cs2)c1 (stereo not drawn) | 16µM* | -5 | / | -18% | -26% | ?
CCOC(=O)c1ccc(NC(=O)c2cnc3c(-c4ccc(F)cc4)c(C)nn3c2C)cc1 | -9% | / | / | 0% | 40% | -14%
O=C(N/C(=C/c1cccc(Br)c1)c1nc(=S)[nH][nH]1)c1ccccc1 | ? | -100* | -20% | -29% | ? | ?
CCOc1cc(/C=N\NC(=O)c2ccc(NC(=O)C(C)(C)C)cc2)ccc1OC(=O)c1ccc(C)cc1 | 29µM* | -5 | -9% | -10% | 2% | ?
COC(Cn1c2c(c3cc(C)ccc31)CCCC2NCc1ccccc1)OC (stereo not drawn) | 15µM* | 12 | -2% | -33% | -21% | ?
COc1cccc(/C(=N/O)C2CC2c2ccc(Cl)cc2)c1 (stereo not drawn) | -17% | -88* | -4% | 3% | 0% | 5%
CCO[C@@H]1OC(C(=O)NCc2nc3ccccc3[nH]2)=C[C@H](C2CC2)[C@H]1CCCO | 2.9µM* | 18 | 3% | -4% | -13% | 4.6µM*
CCOc1ccc2nc(SC3CC(=O)N(c4ccc(OC)cc4)C3=O)sc2c1 (stereo not drawn) | 4.6µM* | -4 | -12% | -24% | ? | 2.9µM*
O=C(CSc1ncn[nH]1)NCc1ccccc1Cl | -10% | 0 | 13% | 6% | 7% | 3%
O=C(C[C@@H]1C/C=C/CC[C@@H](Cc2ccc(F)cc2)C(=O)O[C@H](c2ccccc2)CNC1=O)NCCO | ? | 24 | 2% | 3% | 11% | ?
O=C(NCc1ccco1)C1CCCN(c2ncnc3c2nc2n3CCCCC2)C1 (stereo not drawn) | 13µM* | 11 | -2% | -18% | 0% | ?
Cc1ccc[n+](CC(=O)c2ccc(NC(=O)c3ccccc3)cc2)c1 | -78% | -10 | 0% | -2% | 7% | -82%
